In all, about 2,000 compounds went through this assay and about 20 (1%) were called active. How the calls were made is not given here. Shown is part of a subset that was picked to be rich in actives.
What follows are compounds tested against Cystic fibrosis transmembrane conductance regulator (Homo sapiens) (UniProt P13569) (assay: F508del-CFTR plasma membrane relocalization enhancers – imaging, HeLa, high-content microscopy, immunofluorescence, primary screen (AID 1224864;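 further: HeLa cells stably expressing F508del-CFTR stained with 3G11 antibody against NBD1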;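 on plasma membrane CFTR intensity: mean immunofluorescence in a thin cell-margin band taken as plasma membrane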)). Conditions: PM immunofluorescence imaging, 24 h, at 10 µM, stronger effect = higher value; total CFTR intensity: measured here: total cellular F508del-CFTR signal unless noted.
Chain of Cystic fibrosis transmembrane conductance regulator (Homo sapiens) (P13569 whole entry, looked up, stated change not applied): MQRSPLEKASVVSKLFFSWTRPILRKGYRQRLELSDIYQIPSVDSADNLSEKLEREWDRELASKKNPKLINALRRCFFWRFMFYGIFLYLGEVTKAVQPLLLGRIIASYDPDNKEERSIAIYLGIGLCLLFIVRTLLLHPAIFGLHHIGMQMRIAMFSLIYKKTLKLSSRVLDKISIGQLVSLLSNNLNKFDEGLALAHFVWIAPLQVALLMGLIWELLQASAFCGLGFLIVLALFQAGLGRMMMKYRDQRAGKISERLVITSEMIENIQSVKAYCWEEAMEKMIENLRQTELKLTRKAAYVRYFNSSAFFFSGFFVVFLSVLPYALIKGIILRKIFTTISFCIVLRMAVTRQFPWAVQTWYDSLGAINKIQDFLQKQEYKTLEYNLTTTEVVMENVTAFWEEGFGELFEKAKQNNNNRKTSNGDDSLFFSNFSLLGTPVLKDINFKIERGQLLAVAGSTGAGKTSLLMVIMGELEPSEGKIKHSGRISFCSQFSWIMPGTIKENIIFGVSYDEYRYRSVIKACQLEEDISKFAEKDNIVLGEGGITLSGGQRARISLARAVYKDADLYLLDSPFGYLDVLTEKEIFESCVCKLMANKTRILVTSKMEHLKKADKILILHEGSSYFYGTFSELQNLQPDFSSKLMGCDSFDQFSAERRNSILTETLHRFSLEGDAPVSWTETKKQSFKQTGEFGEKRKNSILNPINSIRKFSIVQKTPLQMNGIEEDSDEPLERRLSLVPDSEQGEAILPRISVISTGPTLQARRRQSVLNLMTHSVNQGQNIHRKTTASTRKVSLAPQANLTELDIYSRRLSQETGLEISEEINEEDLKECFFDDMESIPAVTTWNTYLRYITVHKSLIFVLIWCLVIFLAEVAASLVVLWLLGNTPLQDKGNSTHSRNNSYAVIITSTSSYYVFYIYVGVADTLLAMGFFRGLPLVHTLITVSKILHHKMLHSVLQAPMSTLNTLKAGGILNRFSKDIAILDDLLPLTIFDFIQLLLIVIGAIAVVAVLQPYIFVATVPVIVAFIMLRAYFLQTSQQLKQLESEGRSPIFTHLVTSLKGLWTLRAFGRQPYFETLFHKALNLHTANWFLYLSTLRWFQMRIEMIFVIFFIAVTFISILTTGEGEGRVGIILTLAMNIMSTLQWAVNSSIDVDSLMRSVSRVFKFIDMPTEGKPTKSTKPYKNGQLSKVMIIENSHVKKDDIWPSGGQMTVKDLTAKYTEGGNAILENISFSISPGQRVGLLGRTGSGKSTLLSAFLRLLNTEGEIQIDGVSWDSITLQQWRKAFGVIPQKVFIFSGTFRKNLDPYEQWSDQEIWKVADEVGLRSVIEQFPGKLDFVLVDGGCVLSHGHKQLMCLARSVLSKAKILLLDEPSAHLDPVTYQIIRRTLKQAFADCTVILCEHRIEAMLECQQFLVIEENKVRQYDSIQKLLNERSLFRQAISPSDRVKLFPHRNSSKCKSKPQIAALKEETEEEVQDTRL
For CC(C)[C@@]1(NC(=O)[C@@H]2C[C@@H]3c4cccc5[nH]cc(c45)C[C@H]3N(C)C2)O[C@@]2(O)[C@@H]3CCCN3C(=O)[C@H](Cc3ccccc3)N2C1=O, the plasma membrane CFTR intensity was 50% (inactive) and the total CFTR intensity was 49%.
With CC(C)C[C@H]1C(=O)N2CCCC2[C@]2(O)O[C@](NC(=O)[C@@H]3C=C4c5cccc6[nH]cc(c56)CC4N(C)C3)(C(C)C)C(=O)N12 (stereo not given in full) the plasma membrane CFTR intensity was 123% [relative to vehicle wells set at 100] (active) and the total CFTR intensity was 142% [measured here: total cellular F508del-CFTR signal, relative to vehicle wells set at 100].
With Clc1ccc(C2NCCc3nc[nH]c32)cc1 (stereo not given) the plasma membrane CFTR intensity was 79% [relative to vehicle wells set at 100] (inactive) and the total CFTR intensity was 78% [measured here: total cellular F508del-CFTR signal, relative to vehicle wells set at 100].
CC[C@@H](CO)NC(=O)[C@@H]1C=C2c3cccc4c3c(cn4C)C[C@H]2N(C)C1 was tested, and the plasma membrane CFTR intensity was 78% (inactive) and the total CFTR intensity was 76%.
For CN1CCN(CCCN2c3ccccc3Sc3ccc(Cl)cc32)CC1, the plasma membrane CFTR intensity was 57% (inactive) and the total CFTR intensity was 48%.
For COP(=O)(OC)C(O)C(Cl)(Cl)Cl (stereo not given), the plasma membrane CFTR intensity was 96% (inactive) and the total CFTR intensity was 100%.
C[C@@]1(CO)[C@H](O)CC[C@@]2(C)[C@H]1CC[C@H]1C[C@@H]3C[C@@]12CC[C@]3(O)CO was tested, and the plasma membrane CFTR intensity was 75% (inactive) and the total CFTR intensity was 83%.
CC(C)C(=O)Nc1ccc(S(=O)(=O)N2CC3CC(C2)c2cccc(=O)n2C3)cc1 (stereo not given) was tested, and the plasma membrane CFTR intensity was 92% (inactive) and the total CFTR intensity was 96%.
CC(C)[C@H]1C(=O)N2CCC[C@H]2[C@]2(O)O[C@](NC(=O)[C@@H]3C=C4c5cccc6[nH]cc(c56)C[C@H]4N(C)C3)(C(C)C)C(=O)N12 was tested, and the plasma membrane CFTR intensity was 106% [relative to vehicle wells set at 100] (active) and the total CFTR intensity was 139% [measured here: total cellular F508del-CFTR signal, relative to vehicle wells set at 100].
For CC12CC[C@H]3[C@@H](CCC4(O)C[C@H](O)CCC34/C=N/NC(=O)Cc3ccccc3)C1(O)CCC2C1=CC(=O)OC1 (stereo not given in full), the plasma membrane CFTR intensity was 87% [relative to vehicle wells set at 100] (inactive) and the total CFTR intensity was 88% [measured here: total cellular F508del-CFTR signal, relative to vehicle wells set at 100].
